The text below walks through data of PubChem BioAssay (NCI).

Test systems include HCT-15 colon; HT29 colon; SNB-75 CNS; SNB-19 CNS; U251 CNS; SK-MEL-5 melanoma; UACC-62 melanoma; LOX IMVI melanoma; SK-MEL-28 melanoma; SK-MEL-2 melanoma; SN12C renal; UO-31 renal; TK-10 renal; ACHN renal; CAKI-1 renal; CCRF-CEM leukemia; MOLT-4 leukemia; EKVX NSCLC; A498 renal.
What all share (assay): NCI-60 one-dose screen, 48 h (100 = growth as untreated, 0 = no growth, -100 = all killed)
Holding throughout (details): 10 µM unless noted

About 83,000 compounds went through this panel and 20% of them were active in at least one assay; those are over-represented in the sample as a whole.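 A percent growth of 40 corresponds to 60% growth inhibition; 0 means no net growth; -100 means all cells died. Active threshold: below 10.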 A number with no mark means an inactive call. Calls of active or inactive are those of the source.

Consider `CC(=O)n1cc([C@H]2CC[C@H](c3cn(C(C)=O)c4ccccc34)c3c2[nH]c2ccccc32)c2ccccc21`, for which the growth with HCT-15 colon was 58.7%; in the experiment on HT29 colon, 67.7%; in the experiment on SNB-75 CNS it was 87.4%; in the experiment with SNB-19 CNS, 93.2%; with U251 CNS, 82.9%; in the experiment with SK-MEL-5 melanoma, 80%. The growth was 64.4% with UACC-62 melanoma; 79.5% with LOX IMVI melanoma; 100% in the experiment with SK-MEL-28 melanoma; 79.6% in the experiment with SK-MEL-2 melanoma; 84.7% with SN12C renal; 55.3% in the experiment on UO-31 renal. The growth with TK-10 renal was 92.8%; with ACHN renal, 77.9%; in the experiment with CAKI-1 renal it was 57%; with CCRF-CEM leukemia it was 64.9%; with MOLT-4 leukemia, 57.6%.

On to `CC(Br)C(OC(=O)c1ccccc1Cl)c1cc2c(cc1Br)OCO2` (configuration not stated), for which the growth in the experiment on HCT-15 colon was 86.9%; in the experiment on HT29 colon it was 85.5%; in the experiment with SNB-75 CNS it was 67.4%; in the experiment on SNB-19 CNS, 93.7%; in the experiment with U251 CNS, 95.9%; in the experiment on SK-MEL-5 melanoma it was 87%. For the same compound, the growth in the experiment on UACC-62 melanoma is 72.5%; with LOX IMVI melanoma, 92.1%; with SK-MEL-28 melanoma, 94.5%; in the experiment on SK-MEL-2 melanoma, 90.4%; with EKVX NSCLC it was 76.6%; with SN12C renal it was 98.9%. The growth with UO-31 renal is 49.1%; with TK-10 renal it was 82.1%; in the experiment on ACHN renal, 88.2%; in the experiment with CAKI-1 renal, 70%; in the experiment with A498 renal, 88.5%; with CCRF-CEM leukemia it was 103%. In the experiment on MOLT-4 leukemia, the growth is 75.6%.

For the compound `NCCSC(c1ccccc1)(c1ccccc1)c1ccccc1`, the growth was 24.9% in the experiment with HCT-15 colon; 0.695% (active) with HT29 colon; 12.5% with SNB-75 CNS; 53.3% with SNB-19 CNS; 14.1% in the experiment with U251 CNS; 11.9% with SK-MEL-5 melanoma. The growth with UACC-62 melanoma is 29.5%; in the experiment with LOX IMVI melanoma it was 25.9%; in the experiment with SK-MEL-28 melanoma, 43%; with SK-MEL-2 melanoma, 25.6%; in the experiment with SN12C renal, 23.7%; with UO-31 renal, 42.7%. For the same compound, the growth in the experiment on TK-10 renal is 54.6%; in the experiment with ACHN renal it was 46.2%; in the experiment on CAKI-1 renal, 15.9%; in the experiment on A498 renal, 24.1%; in the experiment with MOLT-4 leukemia it was 3.39% (active).

Regarding `Cc1cnc(NC(=O)C(Cc2ccccc2)NC(=O)c2ccccc2)s1` (configuration not stated), the growth in the experiment with HCT-15 colon was 79.9%; in the experiment with HT29 colon it was 55%; in the experiment on SNB-75 CNS, 83.6%; with SNB-19 CNS, 93.3%; with U251 CNS, 92.2%; with SK-MEL-5 melanoma it was 25.5%. The growth is 62.2% in the experiment with UACC-62 melanoma; 55.9% in the experiment on LOX IMVI melanoma; 88.9% with SK-MEL-28 melanoma; 43.2% in the experiment with SK-MEL-2 melanoma; 78.5% with EKVX NSCLC; 76.1% in the experiment on SN12C renal. Moreover, the growth was 26.7% in the experiment on UO-31 renal; 79.2% in the experiment on TK-10 renal; 68% with ACHN renal; 92.4% with CAKI-1 renal; 92.6% in the experiment with A498 renal; 81.3% in the experiment with CCRF-CEM leukemia. Besides, in the experiment with MOLT-4 leukemia, the growth is 40.8%.

Regarding `COc1cc(OC)c(C(=O)/C=C/c2cccc(C(F)(F)F)c2)c(OC)c1`, the growth in the experiment with HCT-15 colon was 6.82% (active); in the experiment with HT29 colon, 3.81% (active); in the experiment on SNB-75 CNS, 19.2%; in the experiment with SNB-19 CNS it was 14.2%; in the experiment with U251 CNS, 9.44% (active); with SK-MEL-5 melanoma, 13.2%. In addition, the growth is -12.1% (active) with UACC-62 melanoma; -16.7% (active) in the experiment with LOX IMVI melanoma; 39.1% in the experiment with SK-MEL-28 melanoma; -16.1% (active) with SK-MEL-2 melanoma; 19.2% in the experiment on SN12C renal; 26.9% with UO-31 renal. Also, the growth is 15.1% in the experiment on TK-10 renal, 3.47% (active) with ACHN renal, 33.8% in the experiment with CAKI-1 renal and 1.4% (active) in the experiment with MOLT-4 leukemia.

In the case of `CCC1CCc2nc3sc(C(=O)Nc4cccc(C)c4)c(N)c3cc2C1` (configuration not stated), the growth in the experiment with HCT-15 colon was 43.7%; in the experiment with HT29 colon, 47.6%; in the experiment on SNB-75 CNS it was 71.2%; in the experiment with SNB-19 CNS, 86%; in the experiment with U251 CNS, 66.6%; in the experiment with SK-MEL-5 melanoma, 54.5%. The growth in the experiment with UACC-62 melanoma was 49.2%; in the experiment with LOX IMVI melanoma, 72.7%; with SK-MEL-28 melanoma, 69.7%; with SK-MEL-2 melanoma, 54.6%; in the experiment on SN12C renal, 90.8%; in the experiment with UO-31 renal it was 83.6%. Besides, the growth in the experiment on TK-10 renal is 78.3%; in the experiment on ACHN renal, 87%; with CAKI-1 renal, 78.1%; in the experiment on A498 renal, 45.4%; in the experiment on CCRF-CEM leukemia it was 47.7%; in the experiment with MOLT-4 leukemia, 52.6%.

`CCN(CC)CCCC(C)N=c1cc(Nc2cc(=NC(C)CCCN(CC)CC)c3cc(OC)ccc3o2)oc2ccc(OC)cc12` (configuration not stated): the growth with HCT-15 colon is -16.7% (active); in the experiment with HT29 colon, -42% (active); in the experiment on SNB-75 CNS it was -90.8% (active); with SNB-19 CNS it was 2.11% (active); with U251 CNS it was -57.6% (active); in the experiment with SK-MEL-5 melanoma it was -97.8% (active). Moreover, the growth with UACC-62 melanoma was -72.5% (active); in the experiment with LOX IMVI melanoma, -77.7% (active); in the experiment on SK-MEL-28 melanoma, -94.6% (active); with SK-MEL-2 melanoma it was -83.9% (active); with SN12C renal it was -9.47% (active); with UO-31 renal it was -88.8% (active). Further, the growth in the experiment on TK-10 renal is -50.2% (active); in the experiment with ACHN renal, -14.1% (active); in the experiment with CAKI-1 renal, -39.7% (active); in the experiment on A498 renal, -8.63% (active); in the experiment with CCRF-CEM leukemia it was -41.7% (active); with MOLT-4 leukemia, -55.8% (active).

For the compound `COc1cc2c3c(c(=O)oc2cc1OS(=O)(=O)c1ccc(C(F)(F)F)cc1)CCCCC3`, the growth was 79.2% in the experiment with HCT-15 colon; 78.8% in the experiment with HT29 colon; 8.09% (active) in the experiment on SNB-75 CNS; 76.7% in the experiment with SNB-19 CNS; 82.1% in the experiment with U251 CNS; 69.5% in the experiment on SK-MEL-5 melanoma. Also, the growth was 68.1% in the experiment with UACC-62 melanoma; 93.5% in the experiment on LOX IMVI melanoma; 76.3% in the experiment on SK-MEL-28 melanoma; 90.5% in the experiment with SK-MEL-2 melanoma; 89.7% with SN12C renal; 92.6% in the experiment with UO-31 renal. The growth is 122% with TK-10 renal; 72.5% in the experiment with ACHN renal; 86.3% with A498 renal; 90.2% in the experiment with CCRF-CEM leukemia; 95.9% in the experiment on MOLT-4 leukemia.

For `NC(CC(N)C(=O)O)C(=O)O` (configuration not stated), the growth in the experiment on HCT-15 colon is 88.4%; in the experiment on HT29 colon, 84.4%; in the experiment on SNB-75 CNS, 88.4%; with SNB-19 CNS, 108%; with U251 CNS, 93.8%; with SK-MEL-5 melanoma, 85%. The growth was 98% in the experiment with UACC-62 melanoma; 99.4% in the experiment on LOX IMVI melanoma; 90.1% in the experiment on SK-MEL-28 melanoma; 98.6% in the experiment on SK-MEL-2 melanoma; 93.8% with SN12C renal; 110% in the experiment on TK-10 renal. The growth in the experiment with ACHN renal is 95.7%; in the experiment on CAKI-1 renal, 97%; in the experiment with A498 renal it was 108%; in the experiment on MOLT-4 leukemia, 107%.
